CYP2C9 activ = activators of human CYP2C9; hit rate 1.4% among 96,000; recombinant CYP2C9, luciferin-H conversion, luminescence; active compounds read high; factor 1 = untreated enzyme, 0 = blocked; P11712; activation factor at 5 µM;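 active means activation factor of 2 or more for CYP2C9 at a 5 µM dose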;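 further: 0 = sulfaphenazole-blocked wells and 1 = vehicle-only wells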
Cav32 inh = inhibitors of human Cav3.2 T-type calcium channel. AID 449739. B-score at 10 µM. O95180. Cav3.2-expressing cells, Fluo-4 calcium fluorescence FDSS; active compounds read low. hit rate 4% among 100,000;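 active means single-dose well whose peak fluorescence ratio is a statistical outlier from its plate by either plate-standardised score or position-corrected B-score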
CYP2C19 inh = human CYP2C19 inhibition. CYP2C19 Supersomes, luciferin-H EGE luminescence, 30 min. inhibition, % at 5 µM. hit rate 21% among 96,000. AID 778;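 active means CYP2C19 inhibition above a set limit at 5 µM in the primary screen, cut at about 50% in these data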;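 further: plate controls were negative control wells for no effect and 2.5 mM tranylcypromine positive control for full effect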
PTK2B oligo ant = blocks oligomerization of human Pyk2 in cells. Q293 cells, Pyk2 FERM NanoBiT luminescence; active compounds read low. hit rate 0.83% among 99,000. AID 1347419. Q14289. z-score (the deposit names both 25 µM and 10 µM);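 active means Z-score of -3 or lower, scaled per plate to the spread of control and sample wells; inactive means z-score above -3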;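 further: negative z-score means lost luminescence so less FERM oligomerization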
CYP2C19 activ = increases human CYP2C19 enzyme activity. recombinant CYP2C19, luciferin-H EGE luminescence; active compounds read high; 0 = fully inhibited enzyme, 1 = untreated enzyme. activation factor at 5 µM. 96,000 tested, under 10 active. AID 1025;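 active means activation factor of at least 2 at 5 µM in the primary screen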;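 further: 0 = wells with 2.5 mM tranylcypromine and 1 = vehicle-only wells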
CYP2C9 inh = blocks human cytochrome P450 2C9; hit rate 20% among 96,000; CYP2C9 Supersomes, luciferin-H conversion, luminescence; inhibition, % at 5 µM;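 active means blocking of liver enzyme CYP2C9 beyond about 50% at 5 µM, limit read from the data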
* hit, by the source's call; x = no result shown. In the library only some 27% were active in any assay of this set; here they are far more common.

SMILES	CYP2C9 activ	Cav32 inh	CYP2C19 inh	PTK2B oligo ant	CYP2C19 activ	CYP2C9 inh
O=C(c1cc2ccccc2oc1=O)N(Cc1ccc2c(c1)OCO2)Cc1ccco1	0.1	-2.15	96.5*	-2.37	0	92.1*
CCOC(=O)CSC1=C(C#N)C(c2ccccc2OCC)C(C#N)C(=O)N1 (stereo not drawn)	0.2	-0.0746	82.6*	1.27	0.2	77.6*
Cc1ccccc1OCCNc1ccc(C(F)(F)F)cc1[N+](=O)[O-]	0.6	0.028	75.0*	-0.97	0.3	37.2
Cc1ccc(Nc2nc(N)nc(CSc3nc4ccccc4s3)n2)cc1	1.2	x	34.1	-2.87	0.7	-22.6
O=C(Cc1cccc2ccccc12)N/N=C1\CCCc2ccccc21	1	-1.82	3.3	0.06	1	3.8
COC(=O)CN(C#N)c1nc(SC)nc(N(C)C)n1	1.9	-1.57	55.5*	0.99	0.4	-91.8
CCCc1cc(Nc2c(C)n(C)n(-c3ccccc3)c2=O)n2c(nc3ccccc32)c1C#N	0.4	2.77	6.3	-2.59	0.9	61.8*
Cc1ccc(C)c(NC(=S)NNC(=O)c2sccc2C)c1	0.1	-0.205	79.0*	1.61	0.2	88.7*
CCCS(=O)(=O)N1CCN(S(=O)(=O)c2ccc(F)cc2)CC1	x	-0.507	x	0.56	x	x
O=C(OCCN1C(=O)c2ccccc2C1=O)c1cnccn1	0.9	0.201	9.4	2.25	0.9	9.0
O=C1NCCN1C(=O)N(c1ccccc1)c1ccccc1	1	0.555	4.0	0.14	1	-1.4
COc1cc(S(=O)(=O)N2CCCCC2)ccc1NC(=O)Cc1ccccc1	0.5	-0.00273	-24.5	-1.68	1.2	49.7
COC(=O)c1sccc1NC(=O)CN(C)NS(=O)(=O)c1ccc(F)cc1	0.1	0.0699	16.7	0.26	0.8	91.3*
C=CCSc1nc(C)c2cc(C)cc(C)c2n1	0.8	-0.32	37.1	-0.55	0.6	16.2
CCn1c(SCC(=O)Nc2cccc(C(C)=O)c2)nnc1C(C)C	0.9	-0.306	9.2	0.35	0.9	10.6
O=S(=O)(NC1CCCC1)c1cccc(-c2nnc(-c3ccccc3)o2)c1	0.1	0.0432	34.5	-0.78	0.7	86.7*
COc1cccc(C(=O)CSc2nnnn2C2CCCCC2)c1	0.3	-3.13	40.4	0.1	0.6	68.4*
COc1ccc(CNC(=O)C(OC(=O)c2ccco2)c2ccc(OC)cc2)cc1 (stereo not drawn)	x	-0.241	x	-0.88	x	x
CCn1c(SCc2nc3ccccc3s2)nnc1-c1ccccc1	0.8	-0.287	99.0*	0.28	0	20.3
COC(=O)CNC(=O)CSc1nnc(-c2ccc(OC)cc2)n1CC(C)C	1.2	0.0761	-12.0	0.51	1.1	-18.5
Cc1ccccc1S(=O)(=O)Cc1ccc(C(=O)N2CCN(c3ccc(F)cc3)CC2)o1	0.6	0.292	46.6	-0.93	0.5	44.4
Cn1cc(C(N)=O)c2ccccc21	x	0.255	x	x	x	x
Cc1ccc(NC(=O)Nc2nc(-c3ccc(C)s3)cs2)cc1	0.8	0.66	17.9	-0.41	0.8	24.9
c1ccc(-c2noc(CSc3nnnn3-c3ccccc3)n2)cc1	0.5	-4.99*	63.3*	x	0.4	53.6*
CCN(CC(=O)NC)S(=O)(=O)c1ccc(C)cc1	1.3	-0.364	21.4	-0.15	0.8	-30.4
SMILES	CYP2C9 activ	Cav32 inh	CYP2C19 inh	PTK2B oligo ant	CYP2C19 activ	CYP2C9 inh
CCS(=O)(=O)N1CCCC(C(=O)NC2CCCC2)C1 (stereo not drawn)	0.9	-0.35	20.8	-2.05	0.8	5.4
CCOc1cc(CNc2ccc3c(c2)CCC3)ccc1OC	0.8	-0.535	55.8*	x	0.4	23.4
CN1C(=O)CC(N2CCN(c3ccccc3)CC2)C1=O (stereo not drawn)	x	1.25	x	0.32	x	x
C1=CC2CC1CC2CNCc1ccco1 (stereo not drawn)	1.1	x	9.6	0.1	0.9	-6.6
CC(C)OCCCNC(=O)NC12CC3CC(CC(C3)C1)C2	0.9	0.168	57.0*	2.31	0.4	6.8
Cc1sc2ncnc(N(C)Cc3ccco3)c2c1C	0.2	-0.717	95.8*	-0.18	0	78.4*

Compound activity (PubChem)
